# Reference: PubChem BioAssay (NCATS)
# Values joined by “and” are separate entries in the source; they are usually repeats but may differ in a detail not shown here. Equal entries are not always repeated. Values without a mark were called inactive. Inconclusive results are not listed. Entries that show only a call come without a potency. Active and inactive are the calls of the source. Unless noted, calls follow the shape of the dose curve; as a rule, active = well fitted curve in the direction sought with a large enough effect; inconclusive = small, poorly fitted or top-dose-only effect, or another doubt; inactive = no such curve, though single readings can be large; an effect the other way counts as inactive or inconclusive.
# Legend:
# [1] = molecular target: ATP-dependent 6-phosphofructokinase (Trypanosoma brucei brucei) (UniProt O15648); assay: qHTS Assay to Find Inhibitors of T. brucei phosphofructokinase: hit validation (AID 492961); conditions: T. brucei PFK, ADP-Glo luminescence; series mostly up to 51.4 µM
# Sequence of ATP-dependent 6-phosphofructokinase (Trypanosoma brucei brucei) (O15648 whole entry, looked up): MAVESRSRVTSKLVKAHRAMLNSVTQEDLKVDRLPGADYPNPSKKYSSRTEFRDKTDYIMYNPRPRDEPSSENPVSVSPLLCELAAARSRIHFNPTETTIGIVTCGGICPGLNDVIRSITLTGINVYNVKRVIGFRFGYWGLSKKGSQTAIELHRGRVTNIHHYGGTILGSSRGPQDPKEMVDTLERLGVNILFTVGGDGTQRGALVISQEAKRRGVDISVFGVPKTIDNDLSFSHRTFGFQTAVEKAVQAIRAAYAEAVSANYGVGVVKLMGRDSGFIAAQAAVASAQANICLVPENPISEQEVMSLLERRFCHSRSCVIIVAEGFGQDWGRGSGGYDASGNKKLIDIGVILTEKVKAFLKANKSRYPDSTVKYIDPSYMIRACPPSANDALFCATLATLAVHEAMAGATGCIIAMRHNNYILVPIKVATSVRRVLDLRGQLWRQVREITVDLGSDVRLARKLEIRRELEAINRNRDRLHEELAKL
# Method in brief: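 Luminescence from ADP-Glo reports ADP generated as T. brucei PFK (1.25 nM) phosphorylates 0.5 mM fructose-6-phosphate using 0.1 mM ATP. Reactions ran 45 min at room temperature, pH 8.0.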
# AS120 = assay: qHTS profiling for inhibitors of Plasmodium falciparum proliferation (AID 504749); also: nearly all actives have a fitted effect of over 60% in size; also: potency is read from the fitted curve at half-maximal effect; conditions: P. falciparum in erythrocytes, SYBR Green DNA, 72 h; series mostly up to 28.7 µM
# Method in brief: (§1)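 Readout was DNA-dye fluorescence from lysed cultures, ex 485/em 535 nm. Parasitized red cells had grown 72 h with compound; data scaled between 0.29 uM artemisinin and DMSO wells and corrected using vehicle-only plates.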
# ATS189 = assay: as above; conditions: P. falciparum in erythrocytes, SYBR Green DNA, 72 h; series mostly up to 28.7 µM
# Method in brief: as §1
# ATS95 = assay: as above; conditions: P. falciparum in erythrocytes, SYBR Green DNA, 72 h; series mostly up to 28.7 µM
# Method in brief: as §1
# C2A = assay: as above; conditions: P. falciparum in erythrocytes, SYBR Green DNA, 72 h; series mostly up to 28.7 µM
# Method in brief: as §1
# CP191 = assay: as above; conditions: P. falciparum in erythrocytes, SYBR Green DNA, 72 h; series mostly up to 28.7 µM
# Method in brief: as §1
# CP217 = assay: as above; conditions: P. falciparum in erythrocytes, SYBR Green DNA, 72 h; series mostly up to 28.7 µM
# Method in brief: as §1
# CP237 = assay: as above; conditions: P. falciparum in erythrocytes, SYBR Green DNA, 72 h; series mostly up to 28.7 µM
# Method in brief: as §1
# CP252 = assay: as above; conditions: P. falciparum in erythrocytes, SYBR Green DNA, 72 h; series mostly up to 28.7 µM
# Method in brief: as §1
# CP286 = assay: as above; conditions: P. falciparum in erythrocytes, SYBR Green DNA, 72 h; series mostly up to 28.7 µM
# Method in brief: as §1
# SC27B = assay: as above; conditions: P. falciparum in erythrocytes, SYBR Green DNA, 72 h; series mostly up to 28.7 µM
# Method in brief: as §1
# TAB113 = assay: as above; conditions: P. falciparum in erythrocytes, SYBR Green DNA, 72 h; series mostly up to 28.7 µM
# Method in brief: as §1
# TAB165 = assay: as above; conditions: P. falciparum in erythrocytes, SYBR Green DNA, 72 h; series mostly up to 28.7 µM
# Method in brief: as §1
# [2] = molecular target: Glucocorticoid receptor (Homo sapiens) (UniProt P04150); assay: GR-GFP Redistribution (AID 450;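 active = compounds whose dose series gives a full or clear partial fitted curve of increased nuclear translocation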; also: potency is read from the fitted curve at half-maximal effect); conditions: U2OS GR-GFP nuclear translocation, laser cytometry, 2 h
# Sequence of Glucocorticoid receptor (Homo sapiens) (P04150 whole entry, looked up): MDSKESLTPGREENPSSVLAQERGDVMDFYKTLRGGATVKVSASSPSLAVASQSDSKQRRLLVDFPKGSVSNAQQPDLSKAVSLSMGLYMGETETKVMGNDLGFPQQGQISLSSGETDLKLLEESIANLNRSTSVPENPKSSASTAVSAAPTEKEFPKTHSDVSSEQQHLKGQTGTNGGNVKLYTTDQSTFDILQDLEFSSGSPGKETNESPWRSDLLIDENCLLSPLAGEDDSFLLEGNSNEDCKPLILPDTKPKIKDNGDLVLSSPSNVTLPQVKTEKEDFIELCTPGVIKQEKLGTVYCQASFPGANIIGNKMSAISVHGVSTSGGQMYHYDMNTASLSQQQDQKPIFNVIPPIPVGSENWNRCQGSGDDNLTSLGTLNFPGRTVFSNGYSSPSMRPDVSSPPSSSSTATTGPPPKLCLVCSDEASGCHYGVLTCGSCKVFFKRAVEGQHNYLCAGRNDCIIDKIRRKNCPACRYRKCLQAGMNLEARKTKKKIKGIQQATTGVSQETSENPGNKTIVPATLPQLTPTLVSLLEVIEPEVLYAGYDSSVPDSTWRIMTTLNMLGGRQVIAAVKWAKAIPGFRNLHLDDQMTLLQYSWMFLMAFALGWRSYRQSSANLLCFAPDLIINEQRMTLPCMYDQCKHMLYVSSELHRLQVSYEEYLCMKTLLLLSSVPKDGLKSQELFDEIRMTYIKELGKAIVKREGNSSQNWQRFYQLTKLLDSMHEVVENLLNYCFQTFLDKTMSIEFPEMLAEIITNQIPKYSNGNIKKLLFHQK
# [3] = molecular target: Mitogen-activated protein kinase 10 (Mus musculus) (UniProt Q61831); assay: JNK3 AlphaScreen Assay (AID 530; active = well fitted curve in either direction with a large enough effect, not every such curve was filed as active;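 also: kinase came from lysate of stimulated human HepG2 cells; signal reports phosphorylation of biotinylated GST-cJun 1-79 at Ser73 with 10 µM ATP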); conditions: JNK3 lysate, c-Jun phosphorylation; series mostly up to 57.1 µM
# Method in brief: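 qHTS format: compounds tested as titrations against IL-1beta/TNF-alpha-activated HepG2 lysate JNK3 with biotin-GST-cJun substrate and 10 uM ATP at room temperature. Loss of anti-phospho-cJun AlphaScreen signal indicates inhibition.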
# [4] = molecular target: 3',5'-cyclic-AMP phosphodiesterase 4B (Homo sapiens) (UniProt Q07343); assay: qHTS Assay for Inhibitors of PDE-IV (AID 607; active = well fitted activation curve with a large enough effect in the main read-out, with a control signal flat, not every such curve was filed as active; also: potency is read from the fitted curve at half-maximal effect); conditions: HEK293 ACTOne CNG channel cells, membrane potential fluorescence; series mostly up to 22.9 µM
# Sequence of 3',5'-cyclic-AMP phosphodiesterase 4B (Homo sapiens) (Q07343 whole entry, looked up): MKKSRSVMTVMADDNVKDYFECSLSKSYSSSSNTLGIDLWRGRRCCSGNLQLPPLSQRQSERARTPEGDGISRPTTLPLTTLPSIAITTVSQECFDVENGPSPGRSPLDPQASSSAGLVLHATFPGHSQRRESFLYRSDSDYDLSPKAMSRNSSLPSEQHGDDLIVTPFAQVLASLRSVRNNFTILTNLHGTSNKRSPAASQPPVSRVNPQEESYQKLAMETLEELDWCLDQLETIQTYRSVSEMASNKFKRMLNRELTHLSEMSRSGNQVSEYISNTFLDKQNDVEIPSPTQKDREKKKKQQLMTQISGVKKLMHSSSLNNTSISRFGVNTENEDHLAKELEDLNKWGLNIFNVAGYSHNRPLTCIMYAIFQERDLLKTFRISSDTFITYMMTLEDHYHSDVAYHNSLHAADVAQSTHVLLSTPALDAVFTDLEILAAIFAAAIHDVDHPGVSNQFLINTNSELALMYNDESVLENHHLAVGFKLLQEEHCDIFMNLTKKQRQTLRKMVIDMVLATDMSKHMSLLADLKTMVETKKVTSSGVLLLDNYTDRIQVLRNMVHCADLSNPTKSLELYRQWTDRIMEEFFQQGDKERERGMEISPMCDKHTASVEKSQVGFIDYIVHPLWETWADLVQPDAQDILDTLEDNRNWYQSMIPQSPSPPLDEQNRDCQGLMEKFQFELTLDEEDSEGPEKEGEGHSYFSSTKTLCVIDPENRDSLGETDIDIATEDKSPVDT
# Method in brief: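 HEK293 ACTOne cells with CNG channel (1000/well), endogenous PDE4; membrane potential dye, compounds up to 22.9 uM final. Fluorescence Ex 535/Em 590; RO 20-1724 (100 uM final) as reference.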
# [5] = qHTS Assay for Identification of Small Molecule Antagonists for NFkB Signaling Pathway (AID 895; active = well fitted inhibition curve with a large enough effect in the signal ratio, with a control signal flat, not every such curve was filed as active; the % refers to the signal ratio; also: potency is read from the fitted curve at half-maximal effect); conditions: NFkB beta-lactamase reporter cells, FRET ratio 460/530, stimulated with 10 pM TNF alpha; series mostly up to 38.3 µM
# Method in brief: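 ME-180 NFkB-bla cells (beta-lactamase under NFkB response element), plated overnight, treated with compound then 10 pM TNF alpha (about EC50) for 5 hrs at 37 C. LiveBLAzer FRET read at 460/530 nm emission, 405 nm excitation.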
# [6] = qHTS Assay for Identification of Small Molecule Agonists for Thrombopoietin (TPO) Signaling Pathway (AID 917); conditions: TPO signaling pathway reporter cells, agonist qHTS, stimulated with TPO at its EC50; series mostly up to 38.5 µM
# Method in brief: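 Reporter: GpIIb promoter–luciferase in murine Ba/F3 expressing human TPO receptor. Pre-starved of IL-3 overnight; compounds with 26 pM TPO, 24 hrs, 37 C/5% CO2; luminescence read.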
# [7] = molecular target: Muscarinic acetylcholine receptor M1 (Rattus norvegicus) (UniProt P08482); assay: qHTS Assay for Antagonists of Acetylcholine Muscarinic M1 Receptor: Measurement of IP-One Response (AID 944); conditions: CHO-M1 cells, IP-One HTRF, antagonist mode; series mostly up to 46.1 µM; also: nearly all actives have a fitted effect of over 75% in size; also: potency is read from the fitted curve at half-maximal effect
# Sequence of Muscarinic acetylcholine receptor M1 (Rattus norvegicus) (P08482 whole entry, looked up): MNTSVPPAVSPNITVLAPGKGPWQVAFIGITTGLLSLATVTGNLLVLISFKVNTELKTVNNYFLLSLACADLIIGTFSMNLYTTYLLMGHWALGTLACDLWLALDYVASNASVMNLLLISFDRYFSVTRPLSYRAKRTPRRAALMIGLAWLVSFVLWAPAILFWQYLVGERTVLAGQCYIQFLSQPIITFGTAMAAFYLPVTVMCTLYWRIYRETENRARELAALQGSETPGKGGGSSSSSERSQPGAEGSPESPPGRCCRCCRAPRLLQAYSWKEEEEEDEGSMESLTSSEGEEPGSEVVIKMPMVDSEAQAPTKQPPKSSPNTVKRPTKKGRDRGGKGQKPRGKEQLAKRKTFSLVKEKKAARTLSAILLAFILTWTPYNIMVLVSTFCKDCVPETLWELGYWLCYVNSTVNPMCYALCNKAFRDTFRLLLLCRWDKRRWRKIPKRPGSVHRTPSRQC
# Method in brief: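 CHO cells expressing rat M1 receptor, recovered overnight, were pre-incubated 10 min with compound, then stimulated 30 min with carbachol at EC80 (200 nM) in LiCl-containing buffer, pH 7.4. IP1 accumulation was read by HTRF (620/665 nm).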
# [8] = NFAT Signaling Pathway (AID 444; active = well fitted curve in either direction with a large enough effect, not every such curve was filed as active;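 also: carbachol stimulus at about its EC50 of 1 µM final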); conditions: Jurkat NFAT-bla M1, carbachol, beta-lactamase ratio, 5 h; at 7.69 µM (top of the series) unless noted
# Method in brief: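 Jurkat cells with NFAT-driven β-lactamase reporter and co-expressed M1 receptor, stimulated with carbachol (final 1 uM, ~EC50), compound titration, 5 h at 37 °C. CCF4 loaded 1 h at RT; 460/530 nm ratio gave %activity and AC50.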
structure (smiles),measurement,setting,value
C=C1/C(=C\C=C2/CCC[C@]3(C)[C@@H]([C@H](C)CCCC(C)(C)O)CC[C@@H]23)C[C@@H](O)C[C@@H]1O,outcome,[1],inactive
same,Potency,AS120,inactive
same,Potency,ATS189,inactive
same,Potency,ATS95,inactive
same,Potency,C2A,inactive
same,Potency,CP191,inactive
same,Potency,CP217,inactive
same,Potency,CP237,inactive
same,Potency,CP252,inactive
same,Potency,CP286,inactive
same,Potency,SC27B,inactive
same,Potency,TAB113,inactive
same,Potency,TAB165,inactive
CC(C)n1c(/C=C/[C@H](O)C[C@H](O)CC(=O)O)c(-c2ccc(F)cc2)c2ccccc21,outcome,[1],inactive
NCCC(=O)NCCc1cnc[nH]1,Potency,[2],> 46 µM and > 20.6 µM
same,outcome,[3],inactive
same,Potency,[4],inactive
same,Potency,[5],inactive
same,outcome,[6],inactive
same,Potency,[7],inactive
CN=C(N)NCCCC(N)C(=O)O (stereo not drawn),outcome,[1],inactive
same,Potency,AS120,inactive
same,Potency,ATS189,inactive
same,Potency,ATS95,inactive
same,Potency,C2A,inactive
same,Potency,CP191,inactive
same,Potency,CP217,inactive
same,Potency,CP237,inactive
same,Potency,CP252,inactive
same,Potency,CP286,inactive
same,Potency,SC27B,inactive
same,Potency,TAB113,inactive
same,Potency,TAB165,inactive
N[C@H](Cc1ccc(O)c(O)c1)C(=O)O,Potency,AS120,inactive
same,Potency,ATS189,inactive
same,Potency,ATS95,inactive
same,Potency,C2A,inactive
same,Potency,CP191,inactive
same,Potency,CP217,inactive
same,Potency,CP237,inactive
same,Potency,CP252,inactive
same,Potency,CP286,inactive
same,Potency,SC27B,inactive
same,Potency,TAB113,inactive
same,Potency,TAB165,inactive
N=C(N)SCCc1cccc(CCSC(=N)N)c1,Potency,[2],> 46 µM
same,outcome,[3],inactive
same,Potency,[4],inactive
same,Potency,[5],inactive
same,outcome,[6],inactive
NC(=NCCC[C@H](N)C(=O)O)NO,"activity change, negative = inhibition",[8],10.4% [at 38 µM]
same,Potency,[2],> 46 µM
same,outcome,[3],inactive
same,Potency,[4],inactive
same,Potency,[5],0.398 µM (active)
same,outcome,[6],inactive
same,Potency,[7],inactive
NCCNC(=O)c1ccc(Cl)cc1,Potency,[2],> 46 µM
same,outcome,[3],inactive
same,Potency,[4],inactive
same,outcome,[6],inactive
same,Potency,[7],inactive
N=C1Sc2ccccc2C2=NCCCN12,Potency,[2],> 46 µM
same,outcome,[3],inactive
same,Potency,[4],inactive
same,Potency,[5],2 µM (active)
same,Potency,[7],inactive
CN1C(=O)CCC1c1cccnc1 (stereo not drawn),outcome,[1],inactive
same,Potency,AS120,inactive
same,Potency,ATS189,inactive
same,Potency,ATS95,inactive
same,Potency,C2A,inactive
same,Potency,CP191,inactive
same,Potency,CP217,inactive
same,Potency,CP237,inactive
same,Potency,CP252,inactive
same,Potency,CP286,inactive
same,Potency,SC27B,inactive
same,Potency,TAB113,inactive
same,Potency,TAB165,inactive
O=C(Cc1ccc(Cl)c(Cl)c1)OCCN1CCCC1,"activity change, negative = inhibition",[8],-14.7% [at 38 µM]
same,Potency,[2],> 46 µM
same,outcome,[3],inactive
same,Potency,[4],inactive
same,Potency,[5],inactive
same,outcome,[6],inactive
OC[C@H]1O[C@@H](n2cnc3c(NCCc4ccccc4)ncnc32)[C@H](O)[C@H]1O,Potency,[7],inactive
COc1cc2c(cc1OC)C(c1ccccc1)CN(C)CC2 (stereo not drawn),outcome,[1],inactive
same,Potency,AS120,inactive
same,Potency,ATS189,inactive
same,Potency,ATS95,inactive
same,Potency,C2A,inactive
same,Potency,CP217,inactive
same,Potency,CP237,6.31 µM (active)
same,Potency,CP252,inactive
same,Potency,CP286,inactive
same,Potency,SC27B,inactive
same,Potency,TAB113,inactive
same,Potency,TAB165,inactive
CC(C)(C)[C@]1(O)CCN2CC3c4ccccc4CCc4cccc(c43)[C@@H]2C1 (stereo partly drawn),outcome,[1],inactive
same,Potency,ATS95,10 µM (active)
same,Potency,C2A,11.2 µM (active)
same,Potency,CP191,8.91 µM (active)
same,Potency,CP217,8.91 µM (active)
same,Potency,CP237,11.2 µM (active)
same,Potency,CP252,10 µM (active)
same,Potency,CP286,8.91 µM (active)
same,Potency,SC27B,7.94 µM (active)
same,Potency,TAB165,11.2 µM (active)
CC(C)CN(C)c1nc(N)c(C(=O)N=C(N)N)nc1Cl,"activity change, negative = inhibition",[8],-14% [at 38 µM]
same,outcome,[3],inactive
same,Potency,[4],inactive
same,Potency,[5],inactive
same,Potency,[7],inactive
NCCCCNS(=O)(=O)c1cccc2c(Cl)cccc12,"activity change, negative = inhibition",[8],-12.9% [at 38 µM]
same,Potency,[2],> 46 µM
same,Potency,[4],inactive
same,Potency,[7],17.8 µM (active)
CC(=O)NCCc1ccc(O)c(O)c1,"activity change, negative = inhibition",[8],11.3% [at 38 µM]
same,Potency,[2],> 46 µM
same,Potency,[4],inactive
same,Potency,[5],inactive
same,outcome,[6],inactive
COC(=O)c1c(-c2cc(OC)c(OC)c(OC)c2)c2ccc(OCc3ccccn3)cc2c(=O)n1-c1ccc(N)cc1,"activity change, negative = inhibition",[8],10.6% [at 38 µM]
same,Potency,[2],> 46 µM
same,outcome,[3],inactive
same,Potency,[5],3.16 µM (active)
same,outcome,[6],inactive
same,Potency,[7],inactive
CCSC(N)=Nc1ccc(C(F)(F)F)cc1,"activity change, negative = inhibition",[8],0.554% [at 38 µM]
same,Potency,[2],> 46 µM
same,outcome,[3],inactive
same,Potency,[4],inactive
same,outcome,[6],inactive
COc1ccc(CCNC[C@@H](O)c2ccc(O)cc2)cc1OC,outcome,[1],inactive
same,Potency,AS120,inactive
same,Potency,ATS189,inactive
same,Potency,ATS95,inactive
same,Potency,C2A,inactive
same,Potency,CP191,inactive
same,Potency,CP217,inactive
same,Potency,CP237,inactive
same,Potency,CP252,inactive
same,Potency,CP286,inactive
same,Potency,SC27B,inactive
same,Potency,TAB113,inactive
same,Potency,TAB165,inactive
CN1C[C@H](C(=O)N[C@]2(C)O[C@@]3(O)C4CCCN4C(=O)[C@H](Cc4ccccc4)N3C2=O)C[C@@H]2c3cccc4[nH]cc(c34)C[C@H]21 (stereo partly drawn),Potency,AS120,1.41 µM (active)
same,Potency,ATS189,3.98 µM (active)
same,Potency,ATS95,7.08 µM (active)
same,Potency,C2A,8.91 µM (active)
same,Potency,CP191,7.08 µM (active)
same,Potency,CP217,6.31 µM (active)
same,Potency,CP237,1 µM (active)
same,Potency,CP252,6.31 µM (active)
same,Potency,CP286,3.98 µM (active)
same,Potency,SC27B,2.24 µM (active)
same,Potency,TAB113,3.55 µM (active)
same,Potency,TAB165,1.41 µM (active)
CCCC(=O)NCCc1c2n(c3ccc(OC)cc13)Cc1ccccc1-2,"activity change, negative = inhibition",[8],-10.2% [at 38 µM]
same,Potency,[2],> 46 µM
same,outcome,[3],inactive
same,Potency,[4],inactive
same,outcome,[6],inactive
same,Potency,[7],inactive
CCn1c(=O)c2[nH]c(-c3ccccc3)nc2n(CC)c1=O,"activity change, negative = inhibition",[8],15.8% [at 38 µM]
same,Potency,[2],> 46 µM
same,Potency,[4],2 µM (active)
same,Potency,[5],inactive
same,Potency,[7],inactive
CC(C)C[C@H]1C(=O)N2CCCC2[C@]2(O)O[C@](NC(=O)[C@@H]3C=C4c5cccc6[nH]c(Br)c(c56)C[C@H]4N(C)C3)(C(C)C)C(=O)N12 (stereo partly drawn),outcome,[1],inactive
same,Potency,AS120,3.55 µM (active)
same,Potency,ATS189,5.01 µM (active)
same,Potency,ATS95,5.01 µM (active)
same,Potency,C2A,11.2 µM (active)
same,Potency,CP191,7.94 µM (active)
same,Potency,CP217,7.08 µM (active)
same,Potency,CP237,2 µM (active)
same,Potency,CP252,7.08 µM (active)
same,Potency,CP286,3.55 µM (active)
same,Potency,SC27B,6.31 µM (active)
same,Potency,TAB113,3.16 µM (active)
same,Potency,TAB165,2.82 µM (active)
